A selection: hits, their analogues and other compounds. The true share with any hit is near 2.2%.
TLR9-MyD88 inh = inhibitors of TLR9-MyD88 association in cells, primary screen, cell-based, CHO, BLA complementation, fluorescence; Toll-like receptor 9 (Homo sapiens) + Myeloid differentiation primary response protein …; CCF4 FRET ratio; inhibition, % at 4.98 µM; actives 0.21% (n = 340,000);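 active = inhibition above the mean over all tested compounds plus 3 SD, cut at about 21% in these data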
GRK2 aptamer HTS = compounds blocking aptamer binding on GRK2 – biochemical, human GRK2, bead flow cytometry, HTS, primary screen | Beta-adrenergic receptor kinase 1 (Homo sapiens), P25098 | FAM-aptamer displacement from GRK2 | inhibition of aptamer binding, % at 10 µM | actives 0.59% (n = 330,000);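 active = inhibition of aptamer binding above 40%, roughly 3 SD of noise, on plates passing a quality check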;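 note: median bead fluorescence of bound FAM aptamer so fluorescent compounds give negative values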
NOD2 RIPK2 PPI = NOD2-RIPK2 binding disruptors in cells, primary screen, fluorescence, CHO cells, BLA complementation | Receptor-interacting serine/threonine-protein kinase 2 (Homo sapiens), O43353 | CCF4 ratio | inhibition, % at 4.98 µM | actives 0.38% (n = 360,000); in the data active = inhibition above about 21%
Target sequence (O43353 whole entry, looked up): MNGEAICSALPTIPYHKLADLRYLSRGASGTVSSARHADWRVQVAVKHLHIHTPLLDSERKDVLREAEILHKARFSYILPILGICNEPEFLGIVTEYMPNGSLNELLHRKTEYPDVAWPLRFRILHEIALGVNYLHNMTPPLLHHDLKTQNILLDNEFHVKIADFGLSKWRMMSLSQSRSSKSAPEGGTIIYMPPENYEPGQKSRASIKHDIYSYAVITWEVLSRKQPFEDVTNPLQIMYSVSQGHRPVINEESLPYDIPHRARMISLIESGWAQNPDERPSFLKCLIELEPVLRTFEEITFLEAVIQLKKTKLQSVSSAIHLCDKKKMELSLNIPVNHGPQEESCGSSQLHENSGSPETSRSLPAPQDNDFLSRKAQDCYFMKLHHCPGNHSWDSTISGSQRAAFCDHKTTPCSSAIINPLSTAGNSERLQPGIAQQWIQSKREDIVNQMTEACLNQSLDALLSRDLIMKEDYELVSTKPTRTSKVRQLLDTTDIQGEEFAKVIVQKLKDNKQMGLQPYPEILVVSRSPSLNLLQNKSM
TMEM16A act = TMEM16A chloride channel activators or potentiators, primary screen, cell-based, HTS. Anoctamin-1 (Mus musculus), Q8BHY3. HEK293 TMEM16A/YFP-H148Q/I152L, iodide quench fluorescence; hits give low values. B-score at 10 µM. actives 0.3% (n = 340,000);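 active = fluorescence-ratio B-score plate-corrected deviation score at least 3 library SD below zero, with starting fluorescence score within 5 deviations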;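 note: channel opened by trigger with iodide after compound preincubation; score built on the fluorescence ratio of max minus min over baseline; more negative score means more quench and so TMEM16A activation or potentiation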
ANO1 block = TMEM16A chloride channel inhibitors, primary screen, cell-based, HTS; Anoctamin-1 (Mus musculus), Q8BHY3; HEK293 TMEM16A/YFP iodide influx fluorescence, ionomycin; normalized B-score (activity score, 25-100; higher = stronger inhibition) at 10 µM; actives 1.2% (n = 310,000);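 active = ratio plate-corrected score three or more library SD toward inhibition, starting fluorescence score within five deviations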;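 note: score derived from kinetic fluorescence span divided by baseline fluorescence per well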
TLR4 MyD88 comp = inhibitors of TLR4-MyD88 association in cells, primary screen, cell-based, HeLa CL3-4, BLA complementation, FRET ratio; inhibition, % at 8.4 µM; HeLa CL3-4 TLR4/MyD88 BLA complementation; actives 0.18% (n = 200,000); Toll-like receptor 4 (Homo sapiens) + Myeloid differentiation primary response protein …; in the data active = inhibition above about 25%
TMEM16A reconf = TMEM16A chloride channel inhibitors, confirmation, cell-based, re-confirmation; HEK293 TMEM16A/YFP-H148Q, iodide quench fluorescence; ionomycin added to raise cell calcium; shares compounds with ANO1 block; inhibition, % at 10 µM; actives 39% (n = 2,300); AID 652189, 2013;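 active = mean duplicate percent inhibition, scaled so buffer wells are 0 and the reference blocker 100, over three buffer SD above buffer mean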
TMEM16A Ca cntr = calcium mobilization in TMEM16A/YFP HEK293 cells, confirmation, counter-screen for TMEM16A inhibitor project | shares compounds with ANO1 block | Fluo4 calcium mobilization | calcium response (% of ionomycin), % at 10 µM | actives 2% (n = 2,300) | AID 652231, 2013;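 active = duplicate-averaged calcium signal over 20% of the ionomycin maximum, relative to buffer baseline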;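 note: each well's signal is peak minus trough fluorescence divided by its pre-addition baseline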
YFP-HEK293 quench = iodide YFP quench changes in parental YFP-HEK293, counter-screen for TMEM16A inhibitor project, cell-based | 2,300 tested, under 10 active | YFP ratio F(max-min)/F0 at 10 µM | ionomycin | shares compounds with ANO1 block | AID 652233, 2013;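 active = yellow fluorescent protein signal ratio exceeding the buffer control mean by over 5 SD of those controls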;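 note: ratio is mean of duplicate wells from kinetic YFP trace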
ClC-1 rat inh = ClC-1 chloride channel inhibition, selectivity assay for TMEM16A inhibitor project, cell-based, voltage-dependent ClC-1; shares compounds with ANO1 block; ratio percent, % at 10 µM; 2,300 tested, under 10 active; CHO ClC-1-YFP, iodide influx fluorescence quench; iodide control reads 0, buffer control 100;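 active = duplicate-mean ratio percent above the mean of iodide-only control wells, which defines zero, plus 5 of their SD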;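 note: higher percent means stronger block of ClC-1 iodide influx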
Hits are given with their value; . = inactive; / = no result given; ! = not active in a repeat.

SMILES	TLR9-MyD88 inh	GRK2 aptamer HTS	NOD2 RIPK2 PPI	TMEM16A act	ANO1 block	TLR4 MyD88 comp	TMEM16A reconf	TMEM16A Ca cntr	YFP-HEK293 quench	ClC-1 rat inh
N#Cc1cccc(C=C(C(=O)c2ccccc2)c2ccccc2)c1	/	/	.	/	/	/	/	/	/	/
O=C(COc1ccc2ccccc2c1)Nc1ccc(Br)cc1C(=O)O	.	.	.	.	100	/	42.5%	.	.	.
Cc1ccc2c(c1)NC(=O)[C@@]1(C)[C@@H](c3ccccc3)[C@H]3COc4ccccc4[C@@H]3N1C2=O	.	/	.	.	.	/	/	/	/	/
CC(C)(C)C(=O)Nc1cc(S(=O)(=O)Nc2ccc(Cl)cc2)ccc1Cl	.	.	.	.	25	.	36%	.	.	.
CSc1ncccc1C(=O)NC1CCN(Cc2ccccc2)CC1	.	.	.	.	.	/	/	/	/	/
COc1ccc(/C=C/c2nc(-c3ccccc3O)n[nH]2)cc1OC	.	.	.	.	25	.	.	.	.	.
CCCc1nc(N2CCOCC2)c(C#N)c2c1CCCC2	.	.	.	.	100	.	.	.	.	.
Cc1nn(-c2ccccc2)c(Cl)c1C(=O)NC1CCCCC1	.	.	.	.	.	.	/	/	/	/
COc1ccc(OC)c(N=c2oc3c(OC)cccc3cc2C(=O)NCc2ccco2)c1	.	.	.	.	.	/	/	/	/	/
O=C(Oc1ccccc1)c1ccccc1OS(=O)(=O)c1ccccc1	.	.	.	.	100	.	.	.	.	.
COc1ccc(NC(=O)C(c2ccncc2)n2c(=O)c(-c3ccco3)nc3ccccc32)cc1 (centres undefined)	/	/	.	/	/	/	/	/	/	/
CC(C)(C)NC(=O)C(c1cc2ccccc2o1)n1c(-c2ccc(-c3ccccc3)cc2)nc2ccccc21 (centres undefined)	/	/	.	/	/	/	/	/	/	/
O=C(Nc1ccccc1)c1ccccc1OS(=O)(=O)c1ccccc1	.	.	.	.	.	/	/	/	/	/
CSc1ncc(Cl)c(C(=O)C(C#N)c2nc3c(C)cc(C)cc3c(=O)[nH]2)n1 (centres undefined)	.	.	.	.	100	.	59%	.	.	.
O=S(=O)(c1ccc(Cl)nc1)N1CCN(c2ncccn2)CC1	.	.	.	.	.	/	/	/	/	/
Cc1csc(NC(=O)c2ccc(Cn3nc(C)c(Br)c3C)o2)n1	.	.	.	.	100	/	25%	.	.	.
CCOc1ccc(C/C(O)=C2\C(=O)CC(C)(C)CC2=NCC(=O)O)cc1OCC	/	.	.	.	.	.	/	/	/	/
CCN(CC)S(=O)(=O)c1ccc(Cl)c(NC(=O)COC(=O)c2ccc(O)cc2)c1	.	.	.	.	25	.	45%	.	.	.
O=C(c1cc2ccccc2oc1=O)N1CCN(CCc2ccccc2)CC1	.	.	.	.	25	.	.	.	.	.
COc1ccc2nc(C)cc(N3CC(C)OC(C)C3)c2c1 (centres undefined)	.	.	.	.	25	.	.	.	.	.
O=C(CSc1n[nH]c(-c2ccccc2O)n1)NC1CCCCC1	.	.	.	.	100	/	.	.	.	.
CC1CCN(S(=O)(=O)c2cccc(C(=O)O)c2)CC1	.	.	.	.	100	.	.	.	.	.
O=C(/C=C/c1ccc(Cl)cc1)NCCSc1ccccc1	.	.	.	.	.	.	/	/	/	/
CNC(=O)Nc1cccc(-c2cc(-c3c(Cl)cccc3Cl)no2)c1	.	.	.	.	100	/	26.5%	.	.	.
O=C(OCc1cn([C@@H]2CN(Cc3cccs3)[C@@H](c3ccccc3)C[C@H]2O)nn1)c1ccccc1	.	/	.	/	/	/	/	/	/	/
SMILES	TLR9-MyD88 inh	GRK2 aptamer HTS	NOD2 RIPK2 PPI	TMEM16A act	ANO1 block	TLR4 MyD88 comp	TMEM16A reconf	TMEM16A Ca cntr	YFP-HEK293 quench	ClC-1 rat inh
CC(=O)N1CCN(S(=O)(=O)c2cccc(C(=O)N(Cc3ccccc3)c3cccc(C)c3)c2)CC1	.	.	.	.	.	/	/	/	/	/
COc1ccc(CC(N)c2csc(NC(=O)Nc3ccccc3-c3ccccc3)n2)cc1 (centres undefined)	/	/	.	/	/	/	/	/	/	/
Nc1sc(Cc2ccccc2)cc1C(=O)c1c(-c2ccccc2)[nH]c2ccccc12	/	/	.	/	/	/	/	/	/	/
CCC(C(=O)Nc1c(C)cccc1C)n1c(-c2ccc(=O)[nH]c2)nc2ccccc21 (centres undefined)	/	/	.	/	/	/	/	/	/	/
CCOC(=O)Nc1ccc2c(c1)N(C(=O)CCN(C)C)c1ccccc1CC2	.	.	.	.	.	/	/	/	/	/
O=C(O)C1CCc2nc(NCc3ccccc3)nc(NCc3ccccc3)c2C1 (centres undefined)	.	/	.	.	/	/	/	/	/	/
O=C(c1cc2c(ccc3ccccc32)oc1=O)N1CCCC1	.	.	.	.	100	.	.	.	.	.
COC(=O)[C@@]12CCCCN1[C@H](c1ccc(-c3cccc(Cl)c3)cc1)[C@@H]1C(=O)N(C)C(=O)[C@@H]12	.	.	.	.	/	/	/	/	/	/
Cc1ccc(-c2onc(C)c2C)cc1S(=O)(=O)N1CCOc2ccccc21	.	.	.	.	100	/	.	.	.	.
COc1ccc(S(=O)(=O)N2CCCCCC2)cc1C(=O)NCc1ccc(C)cc1	.	.	.	.	/	/	/	/	/	/
CCCN(C)C1CN(Cc2cn(Cc3ccc(F)cc3)nn2)S(=O)(=O)C1 (centres undefined)	/	/	.	/	/	/	/	/	/	/
O=C(CCN1CCOCC1)c1ccc(N2CCCCC2)cc1	.	.	.	.	/	/	/	/	/	/
O=C(c1ccccc1)C1OC1C(=O)c1ccccc1 (centres undefined)	.	/	.	.	/	/	/	/	/	/
O=C(c1cccc(COc2ccc(Cl)cc2Cl)c1)N1CCN(c2ccccn2)CC1	.	.	.	.	100	.	.	.	.	.
Cc1cc(C)c(OCC(=O)NCC2CCCO2)c(C)c1 (centres undefined)	.	.	.	.	.	.	/	/	/	/
Cc1c(O)cccc1C(=O)N[C@@H](CSc1ccccc1)[C@H](O)CN1C[C@H]2CCCC[C@H]2C[C@H]1C(=O)NC(C)(C)C	.	.	.	.	100!	/	41%	.	.	.

Screening results deposited in PubChem by several laboratories.
